# Luciferase inh = blocks Photinus pyralis firefly luciferase activity | Potency, µM (titrated, usually from 57.1 µM), usual class: inhibitors | 72,000 compounds, 2.2% hits | purified firefly luciferase, luminescence, 8 min | P08659; also: nearly all actives have a fitted effect of over 40% in size
# Target sequence (P08659 whole entry, looked up): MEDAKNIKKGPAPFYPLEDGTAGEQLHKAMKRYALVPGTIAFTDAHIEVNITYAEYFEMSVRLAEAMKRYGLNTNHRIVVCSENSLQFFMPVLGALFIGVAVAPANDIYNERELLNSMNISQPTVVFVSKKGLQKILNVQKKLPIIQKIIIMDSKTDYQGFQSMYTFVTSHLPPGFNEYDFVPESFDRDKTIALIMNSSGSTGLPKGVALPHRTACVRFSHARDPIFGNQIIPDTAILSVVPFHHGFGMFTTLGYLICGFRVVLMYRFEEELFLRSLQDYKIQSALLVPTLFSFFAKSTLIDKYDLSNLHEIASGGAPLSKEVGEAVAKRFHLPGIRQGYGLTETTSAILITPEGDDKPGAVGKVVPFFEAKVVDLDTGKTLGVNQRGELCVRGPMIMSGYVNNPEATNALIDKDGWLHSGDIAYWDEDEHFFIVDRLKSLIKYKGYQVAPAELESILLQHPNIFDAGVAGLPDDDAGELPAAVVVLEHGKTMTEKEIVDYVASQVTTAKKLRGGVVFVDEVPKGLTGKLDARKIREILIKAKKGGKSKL
#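 Luminescence read-out after 8 min at room temperature; enzyme reaction used luciferin plus 10 uM ATP (linear range) in imidazole buffer pH 7.2 with KCl, MgCl2, Tween 20 and BSA. Each sample was run as a titration.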
# p53ts 39C kill = kills p53ts cells at the nonpermissive temperature; 130,000 compounds, 1.5% hits; H1299-p53A138V viability at 39C, ATP luminescence, 24 h; AID 902; Potency, µM (top dose mostly 46.1 µM), most hits filed as cytotoxic; also: nearly all actives have a fitted effect of over 55% in size
# p53ts 32C kill = p53ts cell cytotoxicity, permissive temperature; H1299-p53A138V at 32C, ATP luminescence viability, 24 h; Potency, µM (series often up to 46.1 µM), actives largely listed as cytotoxic; 130,000 compounds, 0.93% hits; AID 924; also: nearly all actives have a fitted effect of over 55% in size
#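 ATP-content luminescence (ATPlite) read-out after 24 h compound exposure at 32C in H1299-p53A138V cells (600/well). Tested up to 46 uM. Normalized to DMSO (0%) and 100 uM tamoxifen (100% killing); Hill-fit AC50.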
# Numbers stand for hits; n = inactive; u = inconclusive; x = no result shown; ! = not active in a repeat; [ ] = dose if it differs, or a comment. Compounds with a hit are over-represented: about 2.5% of the library has one in this group of screens. Calls follow the shape of the dose curve; as a rule, active = well fitted curve in the direction sought with a large enough effect; inconclusive = small, poorly fitted or top-dose-only effect, or another doubt; inactive = no such curve, though single readings can be large; an effect the other way counts as inactive or inconclusive.
SMILES,Luciferase inh,p53ts 39C kill,p53ts 32C kill
O=c1cc(-c2ccccc2)n2c(SCc3ccc(Cl)cc3)nnc2[nH]1,x,n,n
CCCCOc1ccccc1C1CC(=O)Nc2cc(OC)c(OC)cc21 (stereo not drawn),x,n,n
O=C(O)c1cc2c(ccc3ccccc32)o1,x,n,n
CCS(=O)(=O)N1CC(=O)N(c2cc(C)ccc2C)C(C)(C(=O)NC2CCCCC2)C1 (stereo not drawn),x,x,n
COCCn1c(C)cc(C(=O)COC(=O)c2n[nH]c3ccccc23)c1C,1.3µM,2µM,1µM
O=C(Nc1ccc(F)c(F)c1)c1cc(S(=O)(=O)NC2CCCCCC2)ccc1F,x,n,n
Cc1nc2cc(CO)ccc2s1,n,n,n
CN(C)C(=O)c1ccc(-c2ccc3ncnc(NC4CCNCC4)c3c2)cc1,n[2.29 µM],n,n
O=C1CC(c2cccs2)Sc2nc3ccccc3n21 (stereo not drawn),16µM,n,n
CN(C)c1ccc(-c2cncnc2-n2ccnc2)cc1,n[2.29 µM],n,n
CC(C)C(=O)Nc1cccc(NC(=O)c2cc3ccccc3o2)c1,12.6µM,u,u
Cc1cc(NCCCn2ccnc2)n2ncc(-c3ccccc3)c2n1,1.6µM,4µM,3.2µM
Cc1cn(CC[C@H](N)C(=O)O)c(=O)[nH]c1=O,n[11.4 µM],n[9.22 µM],n[9.22 µM]
O=S(=O)(c1cccc2c(I)cccc12)N1CCCNCC1,n,u,n
O=C1CC2(CCCC2)CC(=O)N1CCNC[C@H]1COc2ccccc2O1,n,n,n
CC(C)c1ccc(NC(=O)C2(C)Cc3ccccc3C(=O)O2)cc1 (stereo not drawn),x,u,n
Cc1ccc(NC(=O)CSc2nc3nc(C)c(Cc4ccccc4)c(C)n3n2)cc1,x,n,n
Cc1ccc(Nc2nc3nonc3[nH]c2=O)cc1C,u,10µM,12.6µM
CC12C=C(/C=C/c3ccc(F)cc3)C(C)(C1)C(c1ccc(F)cc1)CC2=O (stereo not drawn),x,n[9.22 µM],n[9.22 µM]
O=C(Nc1ccon1)c1cc2c(s1)CCCCCC2,25.1µM,u,n
COc1cccc(C(=O)Nc2cccc(NC(C)=O)c2)c1,n,n,n
COc1ccc(C(=O)COC(=O)c2cccc(NC(=O)c3ccc(OC)c(OC)c3)c2)cc1,x,16µM,u
Nc1cnn([C@@H]2O[C@H](CO)[C@@H](O)[C@H]2O)c(=O)n1,x,n,n[1.84 µM]
O=C(Nc1cc(Cl)cc(Cl)c1)c1ccc(F)c(S(=O)(=O)NC2CCCCC2)c1,x,25µM,u
COc1ccc(-c2coc3cc(O)cc(O)c3c2=O)cc1,n,u,u
SMILES,Luciferase inh,p53ts 39C kill,p53ts 32C kill
Cn1cnc2cc(NC(=O)c3ccco3)ccc21,n,7.94µM,15.8µM
CCN1CCc2c(sc(NC(=O)c3ccc(S(=O)(=O)N4CCCC(C)C4)cc3)c2C(=O)OC)C1 (stereo not drawn),x,u,n
COCCn1c(=O)c(CCc2ccccc2)nc2cnc(N(C)C)nc21,n[11.4 µM],n,n
O=C(OC1Cc2c(O)cc(O)cc2OC1c1cc(O)c(O)c(O)c1)c1cc(O)c(O)c(O)c1 (stereo not drawn),x,n,n
O=c1c2cc3c(cc2nc2sc(Nc4ccc(F)c(Cl)c4)nn12)OCO3,x,n,n
COc1ccccc1CNc1cc(-c2ccccc2OC)ncn1,n[2.29 µM],u,13µM
Cc1ccc(-n2ncc3c(N4CCN(c5ccc(F)cc5)CC4)ncnc32)cc1,x,n,n
Cc1ccc(C)c(N2CCN(CCCNC(=O)c3ccc4nc(N5CCC(C)CC5)sc4c3)CC2)c1,x,13µM,n
CN(C)C(=O)CSc1nnc2sc3ccccc3n12,n,n,n
COC(=O)[C@@]1(Cc2ccc(OC)cc2)[C@@H]2C(=CC(=O)[C@H]2CC(=O)C(=O)N2CCCC2)CN1C(=O)c1ccccc1,x,n,n
Clc1ccc(-n2nnnc2-c2ccccc2)cc1,n,n,n
CN(C(=O)c1ccco1)c1nnc(C23CC4CC(CC(C4)C2)C3)s1,20µM,u,u
Cn1c(SC2=CS(=O)(=O)c3ccccc32)nc2ccccc21,n,13µM,u
COc1ccc(CC(=O)NCCc2csc(-c3ccc(C(F)(F)F)cc3)n2)cc1,x,n,n
C=C1C(=O)C=C2CN(C(=O)c3ccccc3)[C@@](Cc3ccc(OC)cc3)(C(=O)OC)[C@@H]12,x,20µM,3.2µM
Cc1nc2sc(-c3ccccc3)cc2c(=O)n1-n1cccc1,20µM,u,n
CC(=O)O[C@H]1C[C@H]2CC[C@@H]3[C@@H](CC[C@]4(C)[C@H](OC(C)=O)[C@H]([N+]5(C)CCCCC5)C[C@@H]34)[C@]2(C)C[C@H]1[N+]1(C)CCCCC1,n,n,n
O=c1c2ccccc2sn1-c1ccc(S(=O)(=O)N2CCCCC2)cc1,n,n,n
Cc1ccc(Nc2cccccc2=O)cc1,25µM,n,n
CSc1ccc(NC(=O)Nc2cc(C)ccn2)cc1,2.5µM,u,n[9.22 µM]
COc1ccc(Nc2ncnc3onc(C)c23)c(OC)c1,x,n,n
O=c1ccsn1Cc1ccccc1,20µM,n,n
CCOc1ccccc1CNC(=O)c1oc2ccc3c(c2c1C)C(=O)CC(C)(C)O3,x,n,n
Cn1c(=S)c2[nH]c(SCCN3C(=O)c4ccccc4C3=O)nc2n(C)c1=O,n[11.4 µM],n[9.22 µM],n[9.22 µM]
O=C(Nc1ccc2c(c1)ncn2-c1ccccc1)c1ccco1,12.6µM,u,n
SMILES,Luciferase inh,p53ts 39C kill,p53ts 32C kill
O=C(Cn1cnc2ccccc2c1=O)NCC(=O)N1CCN(c2ccccn2)CC1,n,n,n
CCCCOC(=O)c1ccc(NC(=O)c2cc(=O)c3ccccc3o2)cc1,x,n,n
CC(C)c1ccc(S(=O)(=O)/N=C2/C=C(Sc3ncn[nH]3)C(=O)c3ccccc32)cc1,x,8.9µM,x
Cc1ccc(OCCCSc2nc(-c3ccc(C(C)(C)C)cc3)nc3cc(=O)[nH]n23)cc1C,x,20µM,u
Nc1nc(N)c2nc(-c3ccccc3)c(N)nc2n1,n,n,12.6µM!
CC1=CC(=O)CC(C)(C)[C@]1(O)/C=C\C(C)=C\C(=O)O,n[11.4 µM],n[9.22 µM],n[9.22 µM]
CCOc1ccc(S(=O)(=O)N2CCc3ccccc3C2)cc1,n,n,n
Cc1ncoc1C(=O)Nc1ccccc1C(N)=O,n,n,n
Cc1ccc2nc(Cl)c3cc(C(=O)NCCCN(C)Cc4ccccc4)sc3c2c1,x,13µM,u
COCCn1c(C)cc(C(=O)CSc2nc3ccccc3c(=O)[nH]2)c1C,n,n,n
CCOc1ccc(CN2C(=O)c3ccccc3Sc3ccc(C(=O)N4CCN(C)CC4)cc32)cc1,x,n,n
CCCCOc1ccccc1C1CC(=O)Nc2cc(C)c(C)cc21 (stereo not drawn),x,10µM,n
CCCOc1ccc(-c2nnc(-c3ccco3)o2)cc1,10µM,u,13µM
Cc1ccc(CC(Cc2nc3ccccc3[nH]2)c2nc3ccccc3[nH]2)cc1 (stereo not drawn),x,u,n
COC(=O)c1cc(NC(=O)CN(c2ccccc2)S(=O)(=O)N(C)C)ccc1Cl,x,n,n
O=C1CCC(=O)N1c1ccccc1-c1ccccc1,n,n,n
COC(=O)Cc1c(C)nc2nc(Cc3ccccc3)[nH]n2c1=O,n,n,n
COc1ccccc1NC(=O)Cn1c(SCC(=O)NCc2ccccc2)nc2ccccc21,x,u,n
Cc1ccccc1Nc1c(-c2cccnc2)nc2cccc(C)n12,x,n,n
O=C(Nc1ccc2ccccc2c1)c1cnccn1,7.9µM,u,u
O=C(O)CSc1ccc(N=C=S)cc1,n[11.4 µM],n[9.22 µM],n[9.22 µM]

# High-throughput results deposited in PubChem BioAssay by National Center for Advancing Translational Sciences (NCATS).
